Results taken from PubChem BioAssay (NCATS).
Records with an inconclusive call do not appear. Active and inactive are the calls of the source. Unless noted, the call rests on the fitted dose curve; in most records, active means well fitted curve in the direction sought with a large enough effect; inconclusive means small, poorly fitted or top-dose-only effect, or another doubt; inactive means no such curve, though single readings can be large; an effect the other way counts as inactive or inconclusive.

Columns and labels:
[1] = Cytometric Cell-Based qHTS for Inhibitors of the mTORC1 Signaling Pathway in MEF (Tsc2-/-, p53-/-) Cells (AID 2660);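 further: Tsc2 and p53 null MEFs carrying empty vector with compound for 24 h; percent of cells above a phospho-rpS6 to PI ratio cutoff in each well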
Method in brief: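 Immunofluorescence qHTS of rpS6 Ser235/236 phosphorylation: MEFs (Tsc2-/-, p53-/-) treated 24 h, 37 C, in DMEM + 10% FBS. Alexa-488 signal normalized to PI count, referenced to rapamycin (7.5 nM) and DMSO; PI cell number recorded for viability.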

[2] = High Content Imaging Cell-Based qHTS for Inhibitors of the mTORC1 Signaling Pathway in MEF (Tsc2-/-, p53-/-) Cells (AID 2666); details: at 38.3 µM (top of the series);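 further: percent of cells scored positive for phospho-rpS6 Ser235/236 immunostaining by imaging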
Method in brief: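 Tsc2-/-, p53-/- MEFs (empty-vector stable) grown in DMEM + 10% FBS were exposed to compounds for 24 hrs at 37 degree Celsius, fixed, and stained with Alexa-488 anti-phospho-rpS6 Ser235/236 plus Hoechst. Imaging gave the percentage of positive cells per well.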

[3] = High Content Imaging Cell-Based qHTS for Inhibitors of the mTORC1 Signaling Pathway in MEF Cells (AID 2667);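 further: Tsc2-/- p53-/- MEFs stably re-expressing wild-type Tsc2 exposed 24 h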
Method in brief: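 Tsc2-/-, p53-/- MEFs stably re-expressing WT Tsc2, grown in DMEM + 10% FBS, were treated with compounds for 24 hrs at 37 degree Celsius, fixed, and stained with Alexa-488 phospho-rpS6 Ser235/236 antibody plus Hoechst; results given as % positive cells.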

[4] = Cytometry Cell-Based qHTS for Inhibitors of the mTORC1 Signaling Pathway in MEF cells (AID 2668);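 further: Tsc2-/- p53-/- mouse embryonic fibroblasts stably re-expressing wild-type Tsc2; percent cells positive for phospho-rpS6 Ser235/236 relative to propidium iodide stain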
Method in brief: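 In MEFs grown in DMEM + 10% FBS, a 24 hrs compound exposure preceded imaging of phospho-rpS6 Ser235/236 by laser-scanning cytometry.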

[5] = molecular target: Ubiquitin carboxyl-terminal hydrolase 2 (Homo sapiens) (UniProt O75604); assay: qHTS Validation Assay for Inhibitors of Ubiquitin-specific Protease USP2a Using CHOP2 as the Reporter (AID 463106)
Method in brief: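 Readout was coupled fluorescence (Ex 485/Em 531 nm), read 60 min after adding 25 nM final Ub-CHOP2 and 25 nM reporter substrate. Beforehand, 10 nM final USP2 core had 30 min at RT with compound in pH 8.0 buffer. Curves were fitted after normalization to NEM and flagged for artifacts using time-zero reads.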

[6] = molecular target: DNA polymerase III PolC-type (Bacillus subtilis (strain 168)) (UniProt P13267); assay: qHTS Validation Assay for the Inhibitors of DNA Replication in Gram-Positive Bacteria (AID 485295);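 further: reconstituted holoenzyme with PolC plus beta clamp SSB and primase; PicoGreen fluorescence of double-stranded DNA made on primed circular M13 template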
DNA polymerase III PolC-type (Bacillus subtilis (strain 168)), sequence (P13267 whole entry, looked up): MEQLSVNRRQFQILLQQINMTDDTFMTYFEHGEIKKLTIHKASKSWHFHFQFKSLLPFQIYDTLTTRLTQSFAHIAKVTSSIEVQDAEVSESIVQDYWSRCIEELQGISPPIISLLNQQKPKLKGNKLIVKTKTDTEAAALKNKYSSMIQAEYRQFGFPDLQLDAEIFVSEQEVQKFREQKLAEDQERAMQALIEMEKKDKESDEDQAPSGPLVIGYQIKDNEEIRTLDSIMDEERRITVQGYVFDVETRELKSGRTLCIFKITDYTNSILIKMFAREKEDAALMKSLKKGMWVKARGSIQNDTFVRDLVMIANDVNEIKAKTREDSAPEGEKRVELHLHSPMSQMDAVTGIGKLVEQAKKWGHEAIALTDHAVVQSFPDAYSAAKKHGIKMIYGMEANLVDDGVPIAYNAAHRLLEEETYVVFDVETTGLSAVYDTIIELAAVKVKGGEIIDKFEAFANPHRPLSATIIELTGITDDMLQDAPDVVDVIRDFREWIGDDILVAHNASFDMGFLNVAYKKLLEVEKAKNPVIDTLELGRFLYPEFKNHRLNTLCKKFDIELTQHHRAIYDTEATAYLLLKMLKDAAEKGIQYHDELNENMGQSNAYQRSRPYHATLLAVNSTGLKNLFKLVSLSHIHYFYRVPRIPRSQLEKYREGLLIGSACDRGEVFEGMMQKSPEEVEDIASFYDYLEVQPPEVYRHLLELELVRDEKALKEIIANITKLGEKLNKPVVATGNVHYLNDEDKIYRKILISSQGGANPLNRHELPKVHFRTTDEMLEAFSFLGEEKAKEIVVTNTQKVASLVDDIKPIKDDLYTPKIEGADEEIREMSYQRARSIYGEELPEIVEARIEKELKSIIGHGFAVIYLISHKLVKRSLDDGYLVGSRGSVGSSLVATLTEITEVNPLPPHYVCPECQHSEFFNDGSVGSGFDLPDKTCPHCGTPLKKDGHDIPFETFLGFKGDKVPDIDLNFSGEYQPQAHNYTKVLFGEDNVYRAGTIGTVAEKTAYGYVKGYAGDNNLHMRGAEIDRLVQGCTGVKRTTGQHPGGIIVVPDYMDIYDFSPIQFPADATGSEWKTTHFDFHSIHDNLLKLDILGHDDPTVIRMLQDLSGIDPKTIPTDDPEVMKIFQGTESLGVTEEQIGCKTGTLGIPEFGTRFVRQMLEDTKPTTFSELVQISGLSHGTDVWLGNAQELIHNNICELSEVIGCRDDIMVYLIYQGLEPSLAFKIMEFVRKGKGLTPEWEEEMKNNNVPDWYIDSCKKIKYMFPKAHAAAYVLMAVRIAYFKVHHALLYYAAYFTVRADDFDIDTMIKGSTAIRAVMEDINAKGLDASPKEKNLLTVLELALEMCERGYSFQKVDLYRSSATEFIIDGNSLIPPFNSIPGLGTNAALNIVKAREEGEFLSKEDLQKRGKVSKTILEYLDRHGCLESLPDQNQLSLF
Method in brief: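 Inhibition of DNA synthesis by the reconstituted PolC holoenzyme, monitored through PicoGreen staining of dsDNA formed from ssM13Gori, dNTPs and NTPs, with compound preincubation and room-temperature reaction.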

[7] = molecular target: Tumor susceptibility gene 101 protein (Homo sapiens) (UniProt Q99816); assay: qHTS Validation Assay for Iinhibitors of HIV-1 Budding by Blocking the Interaction of PTAP/TSG101 (AID 485342; calls by dose curve)
Tumor susceptibility gene 101 protein (Homo sapiens), sequence (Q99816 whole entry, looked up, the tested form may be a part): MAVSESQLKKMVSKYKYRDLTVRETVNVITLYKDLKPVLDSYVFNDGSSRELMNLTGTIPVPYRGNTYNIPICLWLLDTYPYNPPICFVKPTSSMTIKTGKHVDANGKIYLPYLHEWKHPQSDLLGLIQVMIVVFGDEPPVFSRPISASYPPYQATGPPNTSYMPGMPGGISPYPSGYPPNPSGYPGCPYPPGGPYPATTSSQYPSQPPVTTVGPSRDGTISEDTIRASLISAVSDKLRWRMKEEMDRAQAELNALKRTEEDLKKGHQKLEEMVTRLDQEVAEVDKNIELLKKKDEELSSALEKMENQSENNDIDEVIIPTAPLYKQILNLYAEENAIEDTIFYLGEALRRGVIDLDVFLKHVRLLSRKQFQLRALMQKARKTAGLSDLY
Method in brief: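 Compound wells held the Tsg101 binding domain (10 uM) and a FITC-conjugated PTAP peptide (50 nM) in buffer at pH 7.5 containing 0.15 M NaCl and 0.01% Tween 20; polarization was recorded after 20 min, r.t.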

[8] = molecular target: Beta-2 adrenergic receptor (Homo sapiens) (UniProt P07550); assay: qHTS validation assay of beta-arrestin-biased ligands of beta2-adrenergic receptor (AID 485366)
Method in brief: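 Agonism was measured as beta-arrestin recruitment to recombinant beta2-AR, releasing tTA to drive luciferase. Cells were exposed for 18 hr at 37 degrees C to a series up to 46 microM. %Activity from corrected luminescence gave concentration-response curves.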

[9] = molecular target: Flap endonuclease 1 (Homo sapiens) (UniProt P39748); assay: qHTS Validation Assay for the Inhibitors of Human Flap endonuclease 1 (FEN1) (AID 488816)
Flap endonuclease 1 (Homo sapiens), sequence (P39748 whole entry, looked up): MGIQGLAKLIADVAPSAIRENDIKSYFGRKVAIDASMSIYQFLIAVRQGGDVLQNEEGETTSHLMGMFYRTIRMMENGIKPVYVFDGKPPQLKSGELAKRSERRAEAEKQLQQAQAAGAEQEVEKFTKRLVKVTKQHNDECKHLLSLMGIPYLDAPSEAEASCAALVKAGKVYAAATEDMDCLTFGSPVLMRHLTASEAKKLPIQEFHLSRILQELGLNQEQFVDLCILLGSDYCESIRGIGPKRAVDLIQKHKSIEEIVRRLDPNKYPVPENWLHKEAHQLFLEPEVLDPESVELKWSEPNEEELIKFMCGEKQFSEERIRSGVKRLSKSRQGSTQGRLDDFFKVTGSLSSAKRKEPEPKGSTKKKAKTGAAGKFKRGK
Method in brief: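 qHTS format: compounds and 10 nM FEN1 incubated 15 min at room temperature before adding 50 nM substrate. Cleavage followed by reads at 0 and 15 min; normalized data fitted to a four-parameter Hill curve.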

[10] = molecular target: Chromobox protein homolog 1 (Homo sapiens) (UniProt P83916); assay: qHTS Validation Assay for Inhibitors of HP1-beta Chromodomain Interactions with Methylated Histone Tails (AID 488953); further: potency means the concentration at half of the fitted maximal effect; nearly all actives have a fitted effect of over 50% in size
Chromobox protein homolog 1 (Homo sapiens), sequence (P83916 whole entry, looked up): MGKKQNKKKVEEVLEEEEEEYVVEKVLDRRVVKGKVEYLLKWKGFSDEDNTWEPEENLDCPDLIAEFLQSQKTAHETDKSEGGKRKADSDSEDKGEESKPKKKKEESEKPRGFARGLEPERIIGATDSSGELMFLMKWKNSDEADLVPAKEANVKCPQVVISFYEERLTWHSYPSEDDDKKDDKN
Method in brief: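 AlphaScreen proximity readout: streptavidin donor and Ni-chelate acceptor beads, 10 ug/mL final, 30 min dark, RT. Complex of 50 nM HP1-beta and 50 nM b-H3(1-18)K9me3 formed 30 min, then compound-treated 30 min; PBS pH 7.4/0.01% Tween-20.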

[11] = molecular target: Methanococcus maripaludis chaperonin (MmCpn) (UniProt Q6LX38); assay: High-Throughput Screening for Modulators of Cytosolic Chaperonin Activity: MmCpn Primary Screen (AID 488978)
Methanococcus maripaludis chaperonin (MmCpn), sequence (Q6LX38 1-543): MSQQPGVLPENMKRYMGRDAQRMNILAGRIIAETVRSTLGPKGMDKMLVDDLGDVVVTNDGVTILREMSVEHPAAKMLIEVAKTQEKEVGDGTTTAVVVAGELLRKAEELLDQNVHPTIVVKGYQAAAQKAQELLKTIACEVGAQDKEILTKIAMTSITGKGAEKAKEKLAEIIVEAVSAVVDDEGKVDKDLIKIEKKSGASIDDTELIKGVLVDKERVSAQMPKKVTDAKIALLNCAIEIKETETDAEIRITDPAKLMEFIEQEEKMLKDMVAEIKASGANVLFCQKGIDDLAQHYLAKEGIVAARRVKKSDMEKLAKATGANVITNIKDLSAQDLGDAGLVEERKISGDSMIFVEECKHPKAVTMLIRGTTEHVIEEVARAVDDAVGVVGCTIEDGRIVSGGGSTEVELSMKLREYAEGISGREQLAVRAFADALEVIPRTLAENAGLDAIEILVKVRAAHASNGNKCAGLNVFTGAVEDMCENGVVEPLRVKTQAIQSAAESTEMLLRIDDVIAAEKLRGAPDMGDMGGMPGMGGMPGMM
Method in brief: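 HTRF readout (320 nm excitation, 590/665 nm emission) of ADP generated by 50 nM MmCpn hydrolysing 30 uM ATP during 10 min at 37C; compound preincubated 5 min RT.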

[12] = molecular target: D(1A) dopamine receptor (Homo sapiens) (UniProt P21728); assay: HTS Assay for Allosteric Agonists of the Human D1 Dopamine Receptor: Primary Screen for Agonists (AID 488981)
D(1A) dopamine receptor (Homo sapiens), sequence (P21728 whole entry, looked up): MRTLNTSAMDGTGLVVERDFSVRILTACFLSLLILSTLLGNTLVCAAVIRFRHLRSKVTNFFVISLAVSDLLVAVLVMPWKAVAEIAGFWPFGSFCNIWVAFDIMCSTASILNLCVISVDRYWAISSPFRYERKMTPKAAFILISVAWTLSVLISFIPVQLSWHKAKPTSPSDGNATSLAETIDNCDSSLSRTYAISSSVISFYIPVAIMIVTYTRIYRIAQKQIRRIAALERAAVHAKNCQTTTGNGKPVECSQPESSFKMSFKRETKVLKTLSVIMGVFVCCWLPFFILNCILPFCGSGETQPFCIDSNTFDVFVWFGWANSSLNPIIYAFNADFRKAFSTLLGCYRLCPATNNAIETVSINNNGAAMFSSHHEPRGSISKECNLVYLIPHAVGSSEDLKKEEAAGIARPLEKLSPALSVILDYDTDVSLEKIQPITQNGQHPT
Method in brief: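 Calcium flux in an inducible, force-coupled HEK293 Trex D1 line (overnight at 30 C): agonist mode is the 180 s kinetic read after compound; potentiator mode is the following 180 s read after dopamine at EC20.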

[13] = Validation screen for small molecules that induce genotoxicity in human embryonic kidney (HEK293T) cells expressing luciferase-tagged ELG1 (AID 493106)
Method in brief: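 qHTS format; 2,000 HEK293T ELG1-luc cells/well; 23 nL compound via pin tool; 16 hr, 37 °C/5% CO2; ONE-Glo, 30 min RT; luminescence read.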

[14] = qHTS for Inhibitors of Cell Surface uPA Generation: Validation Assay (AID 493164);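 further: RAW 264.7 macrophage cells exposed to compound for 18 h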
Method in brief: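 Compounds are titrated over seven points (2.45 nM–38.3 uM final) onto pre-plated RAW 264.7 cells and incubated for 18 h. Retained intracellular ATP, measured with ATP-Lite, indicates blocked lethal factor entry.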

[15] = molecular target: Peptidyl-prolyl cis-trans isomerase NIMA-interacting 1 (Homo sapiens) (UniProt Q13526); assay: qHTS Validation Assay to Find Inhibitors of Pin1 (AID 504536; active means well fitted inhibition curve with a large enough effect in the polarisation, with a control signal flat, not every such curve was filed as active; the % refers to the polarisation)
Method in brief: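 Fluorescence polarization competition: compounds (titration) displace HiFluor-488-labeled Pin1-1b peptide from Pin1 (0.3 uM final) in pH 7.5 HEPES buffer with DTT, 10 min at room temperature; %Activity normalized to no-enzyme wells, curves fitted.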

[16] = molecular target: Phosphoglycerate kinase, glycosomal (Trypanosoma brucei brucei) (UniProt P07378); assay: qHTS Validation Assay to Find Inhibitors of Phosphoglycerate Kinase (AID 504547)
Method in brief: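 Luminescence end-point (Kinase-Glo Plus, 10 min) after a 60 min room-temperature coupled reaction. GAPDH at 100nM final supplies 1,3-BPG to PGK. Buffer: 100mM TEA pH 7.6, 5mM MgCl2, 0.01% Tween-20. Wells lacking PGK served as controls.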

[17] = molecular target: phosphoglycerate mutase (Leishmania major) (UniProt Q4Q090); assay: qHTS Validation Assay to Find Inhibitors of Phosphoglycerate Mutase (AID 504548);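 further: end-point luminescence from Kinase-GloPlus after the PGAM reaction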
phosphoglycerate mutase (Leishmania major), sequence (Q4Q090 1-553): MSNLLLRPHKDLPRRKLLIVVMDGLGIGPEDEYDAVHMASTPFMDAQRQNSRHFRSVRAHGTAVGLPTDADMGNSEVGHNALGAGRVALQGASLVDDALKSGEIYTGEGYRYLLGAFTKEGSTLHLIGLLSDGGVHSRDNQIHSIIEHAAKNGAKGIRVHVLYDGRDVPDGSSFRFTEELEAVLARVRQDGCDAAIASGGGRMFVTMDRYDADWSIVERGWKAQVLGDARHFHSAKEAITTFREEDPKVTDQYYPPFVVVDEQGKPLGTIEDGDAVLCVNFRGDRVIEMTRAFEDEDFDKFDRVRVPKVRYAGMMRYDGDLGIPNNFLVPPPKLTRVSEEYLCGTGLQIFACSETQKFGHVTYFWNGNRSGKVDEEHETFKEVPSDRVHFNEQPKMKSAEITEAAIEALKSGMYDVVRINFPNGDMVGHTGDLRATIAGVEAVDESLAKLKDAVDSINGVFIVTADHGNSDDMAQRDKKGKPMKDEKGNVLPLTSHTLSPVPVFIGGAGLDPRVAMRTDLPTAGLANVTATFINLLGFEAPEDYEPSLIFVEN
Method in brief: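 L. major PGAM (1.25nM final) was added to substrate buffer and pinned compound, incubated 45 minutes at room temperature, then Kinase-GloPlus added; luminescence read after 10 minutes. Buffer: 100 mM TEA pH 7.6, 5 mM MgCl2, 0.01% Tween-20.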

[18] = qHTS for Inhibitors of ATXN expression: Validation (AID 588378); further: nearly all actives have a fitted effect of over 75% in size
Method in brief: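 After a 2 h attachment and 24 h compound incubation, HEK293-ATXN2-FFLuc wells are read for fluorescence at 405 nm excitation/525 nm emission as a viability measure, then for Bright-Glo luminescence reflecting ATXN2 expression.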

[19] = molecular target: Glutaminase kidney isoform, mitochondrial (Homo sapiens) (UniProt O94925); assay: qHTS for Inhibitors of Glutaminase (GLS): LOPAC Validation (AID 624146);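 further: glutamate product detected by oxidase and peroxidase coupled Amplex red fluorescence gain; nearly all actives have a fitted effect of over 60% in size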
Method in brief: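 Compounds were pin-transferred onto hKGA, after which L-glutamine (1 mM solution) and a detection mix of glutamate oxidase, HRP and Amplex Red were added. Initial and 30 min RT fluorescence reads were collected.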

[20] = qHTS of Trypanosoma Brucei Inhibitors: LOPAC Validation (AID 624147)
Method in brief: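 Activity of T. brucei pyruvate kinase was followed by Kinase-Glo Plus luminescence after the enzyme reacted 45 min at room temperature with 130 uM ADP (final) and substrate. Test compounds were added before ADP at multiple concentrations.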

[21] = molecular target: Glucagon-like peptide 1 receptor (Homo sapiens) (UniProt P43220); assay: qHTS of GLP-1 Receptor Agonists: LOPAC Validation (AID 624148);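 further: luminescence from a luciferase reporter switched on by cAMP; higher luminescence signal means agonism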
Glucagon-like peptide 1 receptor (Homo sapiens), sequence (P43220 whole entry, looked up): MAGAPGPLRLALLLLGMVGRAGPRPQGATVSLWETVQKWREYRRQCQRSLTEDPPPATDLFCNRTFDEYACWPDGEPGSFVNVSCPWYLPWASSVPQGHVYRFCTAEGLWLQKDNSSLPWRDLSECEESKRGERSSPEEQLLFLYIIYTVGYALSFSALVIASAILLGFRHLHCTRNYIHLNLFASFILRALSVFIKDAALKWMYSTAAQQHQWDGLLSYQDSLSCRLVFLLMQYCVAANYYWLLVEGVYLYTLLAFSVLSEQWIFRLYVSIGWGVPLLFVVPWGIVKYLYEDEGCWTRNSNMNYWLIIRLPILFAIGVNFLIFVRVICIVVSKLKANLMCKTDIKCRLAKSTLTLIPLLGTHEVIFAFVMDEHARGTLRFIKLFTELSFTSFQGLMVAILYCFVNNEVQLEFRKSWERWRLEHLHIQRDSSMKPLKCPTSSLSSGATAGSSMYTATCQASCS
Method in brief: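 Agonism scored as increased luciferase luminescence driven by cAMP in HEK293 clones carrying GLP-1R. Cells settled 12 hours, received compound for 4-6 hr at 37 deg C, 5% CO2, and were read after 12 min detection reagent at RT.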

[22] = qHTS of Nrf2 Activators: LOPAC Validation (AID 624149)
Method in brief: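 AREc32_Fluc cells, 1000/well, OPTI-MEM + 5% FBS, o/n 37 deg C 5% CO2; compound pin-transfer, 24 hr 37 deg C; Steady-Glo 30 min RT, luminescence read.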

[23] = HTS Assay for Allosteric Antagonists of the Human D2 Dopamine Receptor: Hit Validation in HTRF (AID 624455)
Method in brief: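 HTRF read-out; cells stably expressing D1 receptor; hits scored for inhibition of D1-mediated response. Primary screen: calcium flux, force-coupled inducible Hek293 Trex D2 line, antagonism vs EC80 dopamine.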

[24] = molecular target: Arylsulfatase A (Homo sapiens) (UniProt P15289); assay: qHTS screen for enhancers of Arylsulfatase A (ASA1): LOPAC Validation Assay (AID 720538); further: potency means the concentration at half of the fitted maximal effect
Arylsulfatase A (Homo sapiens), sequence (P15289 whole entry, looked up): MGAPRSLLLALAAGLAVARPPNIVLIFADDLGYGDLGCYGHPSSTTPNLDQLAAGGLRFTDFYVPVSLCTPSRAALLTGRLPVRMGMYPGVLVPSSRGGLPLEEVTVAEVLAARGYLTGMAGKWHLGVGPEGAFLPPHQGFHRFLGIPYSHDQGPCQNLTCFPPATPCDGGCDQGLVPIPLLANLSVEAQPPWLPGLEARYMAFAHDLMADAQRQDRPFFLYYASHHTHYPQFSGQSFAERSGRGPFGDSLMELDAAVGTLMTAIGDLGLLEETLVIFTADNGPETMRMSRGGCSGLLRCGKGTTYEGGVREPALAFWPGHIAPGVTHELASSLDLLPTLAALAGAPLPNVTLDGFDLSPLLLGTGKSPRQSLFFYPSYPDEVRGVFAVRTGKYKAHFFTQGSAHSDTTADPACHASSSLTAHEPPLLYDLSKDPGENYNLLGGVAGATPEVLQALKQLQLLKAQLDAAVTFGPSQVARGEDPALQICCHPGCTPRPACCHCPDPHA
Method in brief: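 Cell-based enhancement test: residual ASA activity in SV40-transformed I179S patient fibroblasts is measured by pNCS turnover (0.5mM final, 14h, room temperature) following 48h compound incubation; higher fluorescence indicates activation.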

[25] = qHTS for compounds that reverse cellular toxicity of Amyloid beta (A-beta) peptide in yeast: LOPAC Validation Assay (AID 720559)
Method in brief: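 Here, A-beta-toxic yeast grow with test compounds at 30 C for 48 hr before optical density at 600 nm is recorded; data are normalized against DMSO and the FeCl3-clioquinol control.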

Measured: Potency

CCc1ccc(/C=C2/SC(=S)NC2=O)cc1
active: [10] 12.6 µM | [24] 15.1 µM
inactive: all other assays above
